Screening data deposited in PubChem by several laboratories.
Hits are enriched below; roughly 1.6% of the tested compounds scored in any of these assays.
RAD54 inh: inhibitors of human RAD54 branch migration, primary screen, biochemical, fluorescence, single point | RAD54 Holliday junction branch migration, FAM/BHQ fluorescence | inhibition, % at 10.4 µM | AID 602329, 2012 | actives 0.14% (n = 360,000) | DNA repair and recombination protein RAD54-like (Homo sapiens), Q92698;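 active = mean normalized replicate activity at least 40 and at least half of replicates scoring 40 or more; inconclusive = only one of the two criteria met; inactive = mean below 40 and under half of replicates reaching 40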;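 also: 0% = median of neutral control wells and 100% = median of positive control wells; inhibitors cause a drop in the FAM fluorescence signal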
N-glyco inh: increase of ERlucT glycosylation luciferase signal, primary screen, N-linked glycosylation inhibitor project, D54 ERlucT cells, luminescence, set 2 | reporter increase, % at 12.5 µM | D54 ERlucT glycosylation luciferase reporter, 24 h; percent of 100 nM tunicamycin response | AID 588692, 2011 | actives 0.23% (n = 360,000);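 active = mean luciferase reporter signal, scaled so untreated is 0 and the glycosylation-blocking control 100, at or above a set limit in every replicate; inconclusive = mean reaches the limit but not every replicate does; inactive = mean below the limit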;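 also: luciferase carries N-glycosylation sites so blocking glycosylation raises the light; 0% = median of neutral control wells and 100% = median of 100 nM tunicamycin wells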
Vif imaging: HIV Vif self-association inhibitors, primary screen, imaging, HEK293T, single point | HEK293T cells, Vif self-association by quenched fluorescence, 24 h | inhibition, % at 7.49 µM | actives 0.35% (n = 340,000) | AID 602346, 2012; in the data active = inhibition above about 50%, passing the limit was not always enough; inconclusive = no clear call, values can overlap the other calls; inactive = below about 31%
ABCB6 inh MLPCN: ABCB6 transporter inhibitors, primary screen, K562-ABCB6 cells, flow cytometry, MLPCN library; ATP-binding cassette sub-family B member 6 (Homo sapiens), Q9NP58; K562-ABCB6 porphyrin accumulation, 1 h; stronger effect = lower value; fluorescence ratio to DMSO, % at 10 µM; actives 0.19% (n = 360,000);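 active = fluorescence ratio to DMSO below 75%, the collection mean minus 3 SD; inconclusive = too few cells collected in the well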;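 also: signal is porphyrin accumulated inside mitochondria; 100% equals median channel fluorescence of DMSO control wells; lower ratio means ABCB6 inhibition with less porphyrin fluorescence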
Myeloid diff 2: induction of myeloid progenitor differentiation, primary screen, cell-based, flow cytometry, MLPCN library; ER-HoxA9 myeloid progenitors, lysozyme-GFP differentiation; calls only at 10 µM; actives 1% (n = 360,000); AID 624256, 2012;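 active = normalized GFP-positive differentiation at or above the plate's own cutoff, the solvent-only control mean plus 3 SD; inconclusive = no clear call, values can overlap the other calls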;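 also: cells exposed to compound for four days before flow analysis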
* = called active by the depositor; i = inactive; ? = inconclusive; / = not tested or not shown; + = active, no number.

SMILES	RAD54 inh	N-glyco inh	Vif imaging	ABCB6 inh MLPCN	Myeloid diff 2
Cc1ccc(NC(=O)/C=C/c2cccc(C(F)(F)F)c2)cc1	/	0	0	94	i
N#C/C(=C\C1=C(N2CCOCC2)C(=C/c2cccc([N+](=O)[O-])c2)/CC1)C(=O)Nc1ccccc1F	/	-11	1	426	i
Cc1ccc(N2C(=O)Nc3ccccc3C2(O)C(=O)N2CCN(c3ccccn3)CC2)cc1C (stereo unspecified)	16	29*	2	102	i
COc1ccc(CNC(=O)CSc2ncn[nH]2)cc1OC	3	0	-1	107	+
C[C@@H]1CN([C@H](C)CO)C(=O)c2cc(NC(=O)Cc3ccccc3)ccc2O[C@@H](C)CCCCO[C@H]1CN(C)Cc1ccc2c(c1)OCO2	-3	/	/	/	/
Cc1cc(C)c(S(=O)(=O)N2CCN(C(=O)N3CCOCC3)CC2)c(C)c1	5	0	3	99	i
CN1c2ccc(C#Cc3cccnc3)cc2[C@@H]2[C@@H](CCN2C(=O)C2CC2)[C@H]1CO	2	/	/	/	/
COc1cc(NC(=O)COc2ccccc2)ccc1NC(=O)c1ccco1	1	-1	66*	94	i
C[C@]12CCC3C4(C=CC5(C=C4C(=O)C4CCCCC4)C[C@@H](O)CC[C@]35C)C1CC[C@@]2(O)CN1CCC(n2c(=O)[nH]c3ccccc32)CC1 (stereo partly specified)	15	/	/	/	/
COC(=O)c1cn(C(=O)OC)c2ccccc12	-3	0	19	90	i
Cc1cc(C)c(C#N)c(Sc2nc(C)c([N+](=O)[O-])c(C)c2C#N)n1	/	19	-4	95	+
O=C(CS(=O)(=O)c1ccccc1)Nc1ccccn1	/	3	-6	103	i
CN1CCN(CC(=O)N2CCn3c4c(c5cc(C6CCCCC6)ccc53)CCCC42)CC1 (stereo unspecified)	21	-10	98*	93	/
O=C(NCC1CCCO1)c1cccs1 (stereo unspecified)	0	0	-4	101	+
CN(C)S(=O)(=O)c1ccc(N2CCCC2)c(C(=O)Nc2nc3ccccc3s2)c1	-2	90*	3	99	i
CCS(=O)(=O)N1CCCCN2[C@H](CO)[C@@H](c3ccc(C#Cc4ccccc4OC)cc3)[C@H]2C1	3	/	/	/	/
Cc1[nH]c(C(=O)N/N=C/c2ccc(C(=O)O)cc2)c(C)c1C(=O)N/N=C/c1ccc(C(=O)O)cc1	3	0	3	93	i
C[C@@H]1CCCCO[C@H](CN(C)S(=O)(=O)c2ccc(Cl)cc2)[C@H](C)CN([C@H](C)CO)C(=O)c2cc(N(C)C)ccc2O1	-5	/	/	/	/
ON=C1c2cc(OCCN3CCCCC3)ccc2-c2ccc(OCCN3CCCCC3)cc21	86*	6	-9	96	?
COc1cccc(OCC(O)CN2CCN(CCN3C(=O)c4cccc5cccc(c45)C3=O)CC2)c1 (stereo unspecified)	/	34*	-2	99	i
C#CCOCCOCCOCCNc1nc(N2CCN(C(=O)CCCCCCCCCCNC(=O)[C@@H](CCSC)n3cc(CCO)nn3)CC2)nc(N2CCN(C(=O)CCCCCCCCCCNC(=O)[C@@H]([C@H](C)O)n3cc(C)nn3)CC2)n1	-8	13	-5	?	?
O=C(NCCc1ccccc1)c1cccc(NC(=O)C2CC2)c1	3	-2	-1	102	+
C[C@@H]1CN([C@H](C)CO)C(=O)c2cccc(NS(C)(=O)=O)c2O[C@@H]1CN(C)Cc1ccc(Cl)c(Cl)c1	-4	/	/	/	/
Cc1cc(NC(=O)CSc2nc(-c3cccs3)cc(C(F)(F)F)n2)no1	0	10	4	95	+
COc1ccc(N2CCN(C(=O)c3ccc(S(=O)(=O)N4CCOCC4)cc3)CC2)cc1	-16	-1	-5	97	+
Cc1c(-c2ccc(OCc3ccccc3)cc2)nc2ccccc2c1C(=O)O	1	0	4	518	+
Cc1ccc2c(c1)c1c3n2CCCN(Cc2ccccc2)C3CCC1 (stereo unspecified)	1	-1	-10	97	+
COc1ccc(-n2nc(C(=O)NCC(=O)Nc3cccc(Cl)c3)c3ccccc3c2=O)cc1OC	7	4	53*	95	i
